Activity calls are given as the source filed them.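 How the source made its calls, unless noted: active means fluorescence slope after compound addition differing from the mean of all screened samples at 99.7% confidence, in either direction; inactive means the rest.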
Experiments:
[1] = inhibitors of TNFa-induced NFkB p65 translocation, primary screen, imaging, HUVEC, MLSMR starter and 10KST1 sets (AID 438;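 active means inhibition above 20% together with a positive visual image hit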;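 further: compound added about 3h40 before a 20 min TNFalpha stimulation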;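 on inhibition: signal is the nuclear over cytoplasmic p65 intensity ratio per well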); conditions: HUVEC TNFa-induced p65 nuclear translocation; cell count: measured here: nuclei count (cytotoxicity indicator), at 2.08 µM; inhibition: at 2 µM, stronger effect = higher value, 0% TNFa-plus-vehicle, 100% no-TNFa wells
[2] = reduction of polyQ htt aggregates in cells – imaging, exon1htt(103Q)mCFP cells, high-content imaging, primary screen (AID 483;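 active means visual image review flags a hit and inhibition of aggregation exceeds 20%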;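 further: compound exposure lasted 3 days before fixation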;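 on nuclei count: percent of the per-plate median nuclei count of sample wells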); conditions: exon1htt(103Q)mCFP cell line, aggregate imaging, at 2 µM; inhibition of aggregation: stronger effect = higher value; nuclei count: measured here: cell count, toxicity
[3] = endothelial E-selectin expression blockers – imaging, HUVEC, immunofluorescence, MLSMR starter and 10KST1 sets, primary screen (AID 487;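 active means visually confirmed hit in the image check and inhibition above 20%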;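 on inhibition: signal is fraction of cell area covered by stained E-selectin grains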;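 on nuclei count: 100% = median nuclei count of all wells on the same plate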); conditions: HUVEC TNFalpha-induced E-selectin immunofluorescence imaging, at 2 µM; inhibition: stronger effect = higher value; nuclei count: measured here: cell number, toxicity
[4] = biological target: Voltage-gated potassium channel subunit beta-2 (Rattus norvegicus) (UniProt P62483); assay: inhibitors of rat Kvbeta2 reductase activity – biochemical, NADPH fluorescence, primary screen (AID 622;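 active means fluorescence slope higher than the sample average by over 3 SD, cut at about -0.22 in these data, passing the limit was not always enough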;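 further: slope of raw intensity against log time taken from 70 to 1610 s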); conditions: recombinant KvBeta, 4-cyanobenzaldehyde reduction, at 10 µM, stronger effect = higher value
Voltage-gated potassium channel subunit beta-2 (Rattus norvegicus), sequence (P62483 whole entry, looked up): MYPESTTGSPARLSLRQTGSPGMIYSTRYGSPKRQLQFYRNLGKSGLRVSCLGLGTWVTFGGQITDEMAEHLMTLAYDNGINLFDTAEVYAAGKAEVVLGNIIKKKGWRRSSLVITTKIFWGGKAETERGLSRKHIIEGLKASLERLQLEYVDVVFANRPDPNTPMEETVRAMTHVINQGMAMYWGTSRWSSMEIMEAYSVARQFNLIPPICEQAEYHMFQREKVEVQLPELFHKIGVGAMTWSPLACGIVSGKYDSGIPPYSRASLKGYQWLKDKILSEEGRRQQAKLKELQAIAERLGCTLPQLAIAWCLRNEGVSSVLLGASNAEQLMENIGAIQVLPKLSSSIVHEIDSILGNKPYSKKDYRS

[5] = biological target: Voltage-gated potassium channel subunit beta-2 (Rattus norvegicus) (UniProt P62483); assay: enhancers of rat Kvbeta2 NADPH turnover – biochemical, NADPH fluorescence, primary screen (AID 623;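 active means NADPH fluorescence slope more negative than the mean of all samples by about 3 SD, 99.7% confidence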;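 further: fluorescence intensity change per second fitted from 20 to 320 s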); conditions: Recombinant KvBeta, NADPH fluorescence decrease slope, 10 min; at 10 µM; stronger effect = lower value
[6] = biological target: Alpha-2C adrenergic receptor (Homo sapiens) (UniProt P18825); assay: compounds altering alpha2C-coupled GIRK flux – cell-based, HEK293 alpha2C/GIRK1/2, thallium flux, primary screen (AID 624); conditions: thallium flux BTC fluorescence, at 10 µM, actives lie on both sides;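 further: slope of fluorescence ratio to pre-addition baseline per second over 15 to 24 s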
Alpha-2C adrenergic receptor (Homo sapiens), sequence (P18825 whole entry, looked up): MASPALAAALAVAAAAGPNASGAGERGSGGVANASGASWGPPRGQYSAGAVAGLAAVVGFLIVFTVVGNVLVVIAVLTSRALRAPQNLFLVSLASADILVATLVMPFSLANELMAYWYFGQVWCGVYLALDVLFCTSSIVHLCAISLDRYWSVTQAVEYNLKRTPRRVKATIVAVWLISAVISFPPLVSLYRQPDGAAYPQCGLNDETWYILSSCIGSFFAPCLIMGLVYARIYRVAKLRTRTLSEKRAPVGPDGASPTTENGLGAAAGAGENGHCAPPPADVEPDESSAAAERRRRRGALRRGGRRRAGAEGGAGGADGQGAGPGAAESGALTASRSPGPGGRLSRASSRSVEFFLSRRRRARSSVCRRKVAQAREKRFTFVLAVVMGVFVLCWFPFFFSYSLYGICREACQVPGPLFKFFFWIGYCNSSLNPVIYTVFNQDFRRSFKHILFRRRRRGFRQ

[7] = blockers of RIG-like receptor reporter activation – cell-based, Sendai virus stimulus, luciferase, 10K MLSCN set, TLR/RLR signaling modifier project, primary screen (AID 602276;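 active means inhibition at or above 50% at 10 µM; inactive means inhibition below 50%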;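 further: firefly luciferase from ISG56 promoter only with Renilla not read in this screen; 0% = Sendai virus plus DMSO and 100% = medium plus DMSO without virus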); conditions: HEK293 RL24 IRF3 luciferase reporter, at 10 µM, stronger effect = higher value
[8] = TLR3 IRF3 reporter activation blockers – cell-based, poly I:C stimulus, luciferase, 10K MLSCN set, primary screen (AID 602277;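 active means inhibition of the reporter signal at or above 50%; inactive means inhibition below 50%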); conditions: HEK293-TLR3 RL24 IRF3 luciferase reporter, at 10 µM, stronger effect = higher value

Row | Compound | cell count [1] | inhibition [1] | inhibition of aggregation [2] | nuclei count [2] [%] | inhibition [3] | nuclei count [3] [%] | fluorescence slope [4] | NADPH fluorescence slope [5] | slope [6] | inhibition [7] | inhibition [8]
1 | CCN(CC)C(=O)COC(=O)c1ccc(O)cc1 | 440 | 7.7% (inactive) | 9.9% (inactive) | 83.5 | -5.4% (inactive) | 99.1 | -0.512 (inactive) | 2.3e-05 (inactive) | 0.00516 (inactive) | -1.76% (inactive) | -1.25% (inactive)
2 | COC(=O)C1=C(C)NC(C)=C(C(=O)OC)C1C1CC=CCC1 (stereo not drawn) | 377 | 1.7% (inactive) | 24.3% (inactive) | 91.2 | 32.4% (inactive) | 93.7 | -0.456 (inactive) | 8.7e-05 (inactive) | 0.00547 (inactive) | 8.91% (inactive) | 22.8% (inactive)
3 | C/C=C(\C)c1nnc(NC(=O)OCC)s1 | 743 | -5% (inactive) | -16% (inactive) | 115 | -52% (inactive) | 110 | -0.342 (inactive) | -5.8e-05 (inactive) | 0.00534 (inactive) | -36.1% (inactive) | -51.1% (inactive)
4 | Cc1cccc(-n2ncc3c(NCCCO)ncnc32)c1 | 840 | 2.3% (inactive) | -32% (inactive) | 101 | -2.8% (inactive) | 107 | -0.582 (inactive) | -1.5e-05 (inactive) | 0.00564 (inactive) | -58.8% (inactive) | -193% (inactive)
5 | Fc1cccc(NCc2cn3ccccc3n2)c1 | 664 | -8% (inactive) | -73.5% (inactive) | 91.8 | -64.2% (inactive) | 120 | -0.209 (inactive) | -1.6e-05 (inactive) | 0.00555 (inactive) | -1.05% (inactive) | -62.5% (inactive)
6 | COc1ccccc1C(=O)Nc1ccc(S(=O)(=O)N2CCCC2)cc1 | 676 | 2.2% (inactive) | 7.3% (inactive) | 114 | -22.4% (inactive) | 108 | -0.584 (inactive) | -2.5e-05 (inactive) | 0.0037 (inactive) | 8.65% (inactive) | -0.301% (inactive)
7 | COc1cccc(C(=O)NCc2nnc(SCC(=O)Nc3nccs3)n2-c2ccccc2)c1 | 756 | -9.1% (inactive) | -1.7% (inactive) | 120 | -20.4% (inactive) | 107 | -0.626 (inactive) | 1.6e-05 (inactive) | 0.0057 (inactive) | 10.5% (inactive) | 35.1% (inactive)
8 | CCOC(=O)CN1CC23C=CC(O2)C(C(=O)Nc2ccc(C(C)=O)cc2)C3C1=O (stereo not drawn) | 813 | -6.9% (inactive) | -2.6% (inactive) | 127 | -18.4% (inactive) | 127 | -0.574 (inactive) | -2.3e-05 (inactive) | 0.00637 (inactive) | -3.34% (inactive) | 7.25% (inactive)

Reference: PubChem BioAssay
